Assay results from PubChem BioAssay.
Active and inactive are the calls of the source. Cut-off read from the data, not from the text of the source: active = inhibition above about 44%; inactive = the rest.

These compounds were tested against Steroidogenic factor 1 (Homo sapiens) (UniProt Q13285) (assay: inverse agonism at SF1 nuclear receptor – cell-based, luminescence, high throughput, counter-screen for LRH-1 inverse agonist project (AID 651614;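 note: cells cotransfected with StAR promoter reporter and SF1 expression vector; 0% = vehicle on cells with receptor and 100% = vehicle on cells lacking receptor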)). Settings: cell-based SF1 luciferase reporter, at 3.6 µM, stronger effect = higher value.
Chain of Steroidogenic factor 1 (Homo sapiens) (Q13285 whole entry, looked up): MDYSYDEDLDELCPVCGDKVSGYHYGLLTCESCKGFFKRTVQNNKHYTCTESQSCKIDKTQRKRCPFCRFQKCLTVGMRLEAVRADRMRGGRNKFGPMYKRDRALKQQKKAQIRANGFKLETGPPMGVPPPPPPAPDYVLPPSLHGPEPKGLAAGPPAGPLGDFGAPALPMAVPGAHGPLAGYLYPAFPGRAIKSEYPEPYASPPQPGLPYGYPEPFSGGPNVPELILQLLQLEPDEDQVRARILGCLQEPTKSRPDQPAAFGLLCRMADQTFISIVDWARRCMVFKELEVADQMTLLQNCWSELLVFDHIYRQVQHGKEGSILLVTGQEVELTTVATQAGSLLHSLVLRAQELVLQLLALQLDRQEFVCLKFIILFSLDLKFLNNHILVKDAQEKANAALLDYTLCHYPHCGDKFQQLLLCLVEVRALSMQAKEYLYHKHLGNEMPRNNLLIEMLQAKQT

Structure (SMILES) | inhibition
O=C(CCl)N1CCN(S(=O)(=O)Cc2ccccc2)CC1 | 47.5% (active)
COC(=O)c1ccc(OCC2c3cc(OC)c(OC)cc3CCN2C(=O)c2ccco2)cc1 (centres undefined) | 53% (active)
CN(C)c1ccc2nc3ccc(=[N+](C)C)cc-3sc2c1 | 66.7% (active)
C#CCN(C[C@@H]1[C@@H](OC(=O)Nc2cccs2)[C@@H](OC(=O)Nc2cccs2)Cn2c(=O)ccc(=O)n21)S(=O)(=O)c1ccc(C)cc1 | 54.8% (active)
O=C(Nc1ccc(Br)cn1)C1CCN(S(=O)(=O)c2cccs2)CC1 | 50.2% (active)
CCc1cc(-c2nnn(CCC3COCCO3)c2CC)ccc1-c1cn(Cc2ccc3ccccc3c2)nn1 (centres undefined) | 42.3% (inactive)
O=C(N/N=C/c1ccc([N+](=O)[O-])o1)c1ccc(O)cc1 | 69% (active)
CN(C)C(=O)c1cccc(COc2ccc(N3C(N)=NC(N)=NC3(C)C)cc2Cl)c1 | 39.9% (inactive)
COc1ccc(OC)c(N(CCN2C(=O)c3ccccc3C2=O)C(=O)CCl)c1 | 54% (active)
CC(=O)Nc1ccc(NC(=O)CSc2nnc(-c3ccco3)n2Cc2ccco2)cc1 | 59.9% (active)
N#Cc1cccc(C=C(C(=O)c2ccccc2)c2ccccc2)c1 | 36.9% (inactive)
CNC(=O)c1cc(Oc2ccc(NC(=O)Nc3ccc(Cl)c(C(F)(F)F)c3)cc2)ccn1 | 69% (active)
COc1ccc(-c2nc3c([nH]2)c(=O)n(C)c(=O)n3C)c(OC)c1 | 12.7% (inactive)
COc1cccc(N2CCN(CC(=O)Nc3ccc(-n4cnnn4)cc3)CC2)c1 | 48.9% (active)
